Laboratory results reported in PubChem BioAssay AID1892 (NMMLSC, 2009).
Screen size: about 5,900 compounds; about 140 (2.4%) were called active. No stated cut-off is given here; in the data, active means binding response below about 16% or above about 210%; inactive means in between. The sample as a whole holds a higher share of actives than the screen did.

molecular target: Mitogen-activated protein kinase kinase kinase 2 (Homo sapiens) (UniProt Q9Y2U5); assay: wildtype MEKK2 PB1-MEK5 interaction enhancers or blockers – biochemical, single concentration, multiplex bead flow cytometry, confirmation (AID 1892); details: Alexa488-MEK5 binding to MEKK2 WT, at 10 µM, actives lie on both sides

Question: For CCOC(=O)c1c(Cc2ccc(Cl)cc2)c[nH]c1C, which binding response (% of control) is on record?
Answer: 105% (inactive)

Question: For C=CCn1c(P(C)(=O)O)nc2ccccc21, which binding response (% of control) is on record?
Answer: 95% (inactive)

Question: How did the binding response (% of control) turn out when Cc1ccc(N(CCC(=O)O)S(=O)(=O)c2cccc(C(F)(F)F)c2)cc1 was run?
Answer: 102% (inactive)

Question: For CNC(C)C#Cc1ccc2sc3cc(OC)c(OC)cc3c(=O)c2c1 (centres undefined), which binding response (% of control) is on record?
Answer: 128% (inactive)

Question: With COc1ccccc1OCCNCC(O)COc1cccc2[nH]c3ccccc3c12 (centres undefined) as the compound, how does the binding response (% of control) read?
Answer: 159% (inactive)

Question: Which binding response (% of control) does the source give for C[N+](C)(C)CCNC(=O)c1c(O)c2c([nH]c1=O)CCCC2 here?
Answer: 101% (inactive)

Question: Which binding response (% of control) does the source give for COc1cc(/C=C2\SC(=S)N(Nc3ncc(C(F)(F)F)cc3Cl)C2=O)cc(OC)c1OC here?
Answer: 74% (inactive)

Question: Which binding response (% of control) does the source give for CCN1CCN(c2nc(Nc3cc(OC)ccc3OC)nc(Nc3cc(OC)ccc3OC)n2)CC1 here?
Answer: 148% (inactive)

Question: CCOc1ccc(NC(=O)Nc2cc(C)ccc2OC)cc1 was tested. Which binding response (% of control) did it give?
Answer: 106% (inactive)

Question: For COc1cc(-c2nc(-c3ccncc3)no2)cc(OC)c1OC, which binding response (% of control) is on record?
Answer: 104% (inactive)

Question: Which binding response (% of control) does the source give for O=C(O)CC(Cc1ccccc1)C(=O)Nc1ccc([N+](=O)[O-])cc1 (centres undefined) here?
Answer: 96% (inactive)

Question: O=C(NCCN1CCOCC1)[C@H](Cc1ccccc1)N1C(=O)c2ccccc2C1=O was tested. Which binding response (% of control) did it give?
Answer: 103% (inactive)

Question: For O=C(OCC1O[C@@H](OC(=O)c2cc(O)c(O)c(O)c2)[C@@H](OC(=O)c2cc(O)c(O)c(O)c2)[C@@H](OC(=O)c2cc(O)c(O)c(O)c2)[C@@H]1OC(=O)c1cc(O)c(O)c(O)c1)c1cc(O)c(O)c(O)c1 (some centres undefined), which binding response (% of control) is on record?
Answer: -1% [inhibitor] (active)

Question: How did the binding response (% of control) turn out when COc1cccc(OCC(=O)NNC(=O)c2cnccn2)c1 was run?
Answer: 98% (inactive)

Question: CC(=O)N1CCN(S(=O)(=O)c2ccc(C)c([N+](=O)[O-])c2)C1C(C)C (centres undefined) was tested. Which binding response (% of control) did it give?
Answer: 97% (inactive)

Question: How did the binding response (% of control) turn out when O=C(OCc1cc(Cl)ccc1OC(F)F)c1cccnc1 was run?
Answer: 95% (inactive)

Question: CC(C)CC(=O)N1CCN(Cc2ccccc2Br)CC1 was tested. Which binding response (% of control) did it give?
Answer: 105% (inactive)

Question: For CCC(C)OC(=O)C(C)Oc1ccc(-c2ccccc2)cc1 (centres undefined), which binding response (% of control) is on record?
Answer: 106% (inactive)

Question: For CCCCNC(=O)N1CCCC(N(C)CCc2ccc(OC)c(OC)c2)C1 (centres undefined), which binding response (% of control) is on record?
Answer: 103% (inactive)

Question: With O=C(O)c1cccnc1NC1CCCC1 as the compound, how does the binding response (% of control) read?
Answer: 109% (inactive)

Question: COc1ccc(CCNC(=O)CSc2nnc3ccc(-c4ccncc4)nn23)cc1 was tested. Which binding response (% of control) did it give?
Answer: 102% (inactive)

Question: How did the binding response (% of control) turn out when O=C(Nc1ccc(Cl)cn1)c1cnn2cccnc12 was run?
Answer: 108% (inactive)

Question: With C[C@H]1CCC(=O)N([C@H](CSc2ccccc2)Cc2ccccc2)CC1 as the compound, how does the binding response (% of control) read?
Answer: 111% (inactive)

Question: How did the binding response (% of control) turn out when Clc1ccc(-c2nnc(SCc3nc4ccccc4s3)o2)cc1 was run?
Answer: 98% (inactive)

Question: N/C(=N\OS(=O)(=O)c1cccc([N+](=O)[O-])c1)c1ccncc1 was tested. Which binding response (% of control) did it give?
Answer: 103% (inactive)

Question: Which binding response (% of control) does the source give for COc1ccc(CCn2c(NN=C3CCCC3)nc3c2c(=O)[nH]c(=O)n3C)cc1 here?
Answer: 102% (inactive)

Question: For Cn1c(SCc2nc3ccccc3s2)nnc1-c1ccc2c(c1)OCO2, which binding response (% of control) is on record?
Answer: 102% (inactive)

Question: COc1ccccc1NC(=S)N1CCN(c2ccc(F)cc2)CC1 was tested. Which binding response (% of control) did it give?
Answer: 100% (inactive)

Question: Which binding response (% of control) does the source give for O=C(Cc1cccc2ccccc12)Nc1ccc2oc(-c3ccccc3)nc2c1 here?
Answer: 115% (inactive)

Question: For CN(Cc1ccccc1)CC(O)COc1ccc(CNCc2cc3ccccc3s2)cc1 (centres undefined), which binding response (% of control) is on record?
Answer: 129% (inactive)

Question: How did the binding response (% of control) turn out when N=C(N)SCc1cccc2ccccc12 was run?
Answer: 105% (inactive)

Question: Which binding response (% of control) does the source give for CCCCOC(=O)c1ccc(N2C(=O)CC(N3CCN(C/C=C/c4ccccc4)CC3)C2=O)cc1 (centres undefined) here?
Answer: 124% (inactive)

Question: For Cc1ccccc1C(=O)NNC(=O)CN1C(=O)c2ccccc2C1=O, which binding response (% of control) is on record?
Answer: 92% (inactive)

Question: With Cc1cc(Cl)ccc1OCc1nc(-c2ccncc2)no1 as the compound, how does the binding response (% of control) read?
Answer: 80% (inactive)

Question: With Cc1cccc(-c2ncc(CN3CCC(CO)(CCCc4ccccc4)CC3)cn2)c1 as the compound, how does the binding response (% of control) read?
Answer: 131% (inactive)

Question: CCOC(=O)c1sc2nc(C)nc(SCC(N)=O)c2c1C was tested. Which binding response (% of control) did it give?
Answer: 102% (inactive)

Question: With CCCCN1C(=O)/C(=C(/C#N)C(N)=O)c2ccccc21 as the compound, how does the binding response (% of control) read?
Answer: 102% (inactive)

Question: Which binding response (% of control) does the source give for CCOC(=O)Cc1csc(NC(=O)CSc2nc(C)cc(=O)[nH]2)n1 here?
Answer: 92% (inactive)

Question: Which binding response (% of control) does the source give for Cc1c(C#N)c2ncn(CC#N)c(=O)c2n1-c1ccccc1 here?
Answer: 99% (inactive)

Question: CN(C)CCCN(C(=O)COc1ccccc1)c1nc2c(Cl)cccc2s1 was tested. Which binding response (% of control) did it give?
Answer: 133% (inactive)

Question: With O=C(c1cnn(-c2ccc(Cl)cc2)c1)c1ccccc1O as the compound, how does the binding response (% of control) read?
Answer: 112% (inactive)

Question: Which binding response (% of control) does the source give for Cn1c(=NC(=O)CSCC(=O)N2CCCCC2)sc2ccccc21 here?
Answer: 103% (inactive)

Question: O=C(Nc1ccc2ccccc2c1)Nc1ccc2snnc2c1 was tested. Which binding response (% of control) did it give?
Answer: 155% (inactive)

Question: For CCOC(=O)c1cc2c(nc1NC(=S)Nc1ccccc1)CC(C)(CC)OC2 (centres undefined), which binding response (% of control) is on record?
Answer: 101% (inactive)

Question: How did the binding response (% of control) turn out when Cc1[nH]c2ccc(S(N)(=O)=O)cc2c1C was run?
Answer: 97% (inactive)

Question: Cc1ccc2c(C)c(C(=O)N3CCN(c4ccncc4)CC3)oc2c1C was tested. Which binding response (% of control) did it give?
Answer: 161% (inactive)

Question: With CCOC(=O)c1c(NC(=O)c2ccc(S(=O)(=O)N(C)CC3CCCO3)cc2)sc2c1CC(C)(C)NC2(C)C (centres undefined) as the compound, how does the binding response (% of control) read?
Answer: 121% (inactive)

Question: Cn1c(=NC(=O)CSCC(=O)N2CCOCC2)sc2ccccc21 was tested. Which binding response (% of control) did it give?
Answer: 90% (inactive)

Question: How did the binding response (% of control) turn out when CCOC(=O)/C(C#N)=C/c1ccc(OCC(=O)Nc2ccccc2)c(OC)c1 was run?
Answer: 103% (inactive)

Question: Which binding response (% of control) does the source give for COCC(C)NC(=O)COc1nncc2ccccc12 (centres undefined) here?
Answer: 96% (inactive)

Question: With CN(C)CCCNC(=S)N1CCN(c2nc(-c3ccccc3)cs2)CC1 as the compound, how does the binding response (% of control) read?
Answer: 108% (inactive)

Question: How did the binding response (% of control) turn out when COc1cc(Br)c(-c2sc(Nc3ccccc3)n[n+]2-c2ccccc2)cc1OC was run?
Answer: 134% (inactive)

Question: For O=c1c(/C=N/O)coc2ccc(Cl)cc12, which binding response (% of control) is on record?
Answer: 100% (inactive)

Question: With CCOC(=O)CN(C)S(=O)(=O)c1ccc(-c2cc(C(=O)OC)sc2C(F)(F)F)cc1 as the compound, how does the binding response (% of control) read?
Answer: 101% (inactive)

Question: Cc1ccc(S(=O)(=O)NC(=O)N2CCCC(C)(C)C2)cc1 was tested. Which binding response (% of control) did it give?
Answer: 101% (inactive)

Question: O=C(NCCCN1CCCCCC1)c1ccc(N2CCCC2=O)cc1 was tested. Which binding response (% of control) did it give?
Answer: 156% (inactive)

Question: For c1ccc(Nc2nc(N3CCOCC3)c3ccccc3n2)cc1, which binding response (% of control) is on record?
Answer: 124% (inactive)

Question: How did the binding response (% of control) turn out when CCN(CC)CCC(c1ccc2c(c1)OCO2)c1c(OC)cc(OC)c2c(-c3ccccc3)cc(=O)oc12 (centres undefined) was run?
Answer: 134% (inactive)

Question: COc1ccccc1N1CCN(CCCCOc2ccc(F)cc2)CC1 was tested. Which binding response (% of control) did it give?
Answer: 109% (inactive)
